Data: publication PMC8222333, “AsCas12a ultra nuclease facilitates the rapid generation of therapeutic cell medicines”

B1: GCGC (dsDNA)
DNA 1: GCTATCTAGTGCTCAGTACGCACTGGCGCAGGAAACTTCTGGCAGGACCAGGTCATGAGATCGGAAGAGCACACGTCTGAACTCCAGTCA
DNA 2: TGACTGGAGTTCAGACGTGTGCTCTTCCGATCTCATGACCTGGTCCTGCCAGAAGTTTCCTGCGCCAGTGCGTACTGAGCACTAGATAGC
RNA: AAUUUCUACUCUUGUAGAUAGGAAACUUCUGGCAGGACC
B2: AACA (dsDNA)
DNA 1: GCTATCTAGTGCTCAGTACGCACTGAACAAGGAAACTTCTGGCAGGACCAGGTCATGAGATCGGAAGAGCACACGTCTGAACTCCAGTCA
DNA 2: TGACTGGAGTTCAGACGTGTGCTCTTCCGATCTCATGACCTGGTCCTGCCAGAAGTTTCCTTGTTCAGTGCGTACTGAGCACTAGATAGC
RNA: AAUUUCUACUCUUGUAGAUAGGAAACUUCUGGCAGGACC
B3: AACC (dsDNA)
DNA 1: GCTATCTAGTGCTCAGTACGCACTGAACCAGGAAACTTCTGGCAGGACCAGGTCATGAGATCGGAAGAGCACACGTCTGAACTCCAGTCA
DNA 2: TGACTGGAGTTCAGACGTGTGCTCTTCCGATCTCATGACCTGGTCCTGCCAGAAGTTTCCTGGTTCAGTGCGTACTGAGCACTAGATAGC
RNA: AAUUUCUACUCUUGUAGAUAGGAAACUUCUGGCAGGACC
B4: GTAA (dsDNA)
DNA 1: GCTATCTAGTGCTCAGTACGCACTGGTAAAGGAAACTTCTGGCAGGACCAGGTCATGAGATCGGAAGAGCACACGTCTGAACTCCAGTCA
DNA 2: TGACTGGAGTTCAGACGTGTGCTCTTCCGATCTCATGACCTGGTCCTGCCAGAAGTTTCCTTTACCAGTGCGTACTGAGCACTAGATAGC
RNA: AAUUUCUACUCUUGUAGAUAGGAAACUUCUGGCAGGACC
B5: GTGC (dsDNA)
DNA 1: GCTATCTAGTGCTCAGTACGCACTGGTGCAGGAAACTTCTGGCAGGACCAGGTCATGAGATCGGAAGAGCACACGTCTGAACTCCAGTCA
DNA 2: TGACTGGAGTTCAGACGTGTGCTCTTCCGATCTCATGACCTGGTCCTGCCAGAAGTTTCCTGCACCAGTGCGTACTGAGCACTAGATAGC
RNA: AAUUUCUACUCUUGUAGAUAGGAAACUUCUGGCAGGACC
B6: TGCC (dsDNA)
DNA 1: GCTATCTAGTGCTCAGTACGCACTGTGCCAGGAAACTTCTGGCAGGACCAGGTCATGAGATCGGAAGAGCACACGTCTGAACTCCAGTCA
DNA 2: TGACTGGAGTTCAGACGTGTGCTCTTCCGATCTCATGACCTGGTCCTGCCAGAAGTTTCCTGGCACAGTGCGTACTGAGCACTAGATAGC
RNA: AAUUUCUACUCUUGUAGAUAGGAAACUUCUGGCAGGACC
B7: AAAA (dsDNA)
DNA 1: GCTATCTAGTGCTCAGTACGCACTGAAAAAGGAAACTTCTGGCAGGACCAGGTCATGAGATCGGAAGAGCACACGTCTGAACTCCAGTCA
DNA 2: TGACTGGAGTTCAGACGTGTGCTCTTCCGATCTCATGACCTGGTCCTGCCAGAAGTTTCCTTTTTCAGTGCGTACTGAGCACTAGATAGC
RNA: AAUUUCUACUCUUGUAGAUAGGAAACUUCUGGCAGGACC
B8: GTAT (dsDNA)
DNA 1: GCTATCTAGTGCTCAGTACGCACTGGTATAGGAAACTTCTGGCAGGACCAGGTCATGAGATCGGAAGAGCACACGTCTGAACTCCAGTCA
DNA 2: TGACTGGAGTTCAGACGTGTGCTCTTCCGATCTCATGACCTGGTCCTGCCAGAAGTTTCCTATACCAGTGCGTACTGAGCACTAGATAGC
RNA: AAUUUCUACUCUUGUAGAUAGGAAACUUCUGGCAGGACC
B9: GTCA (dsDNA)
DNA 1: GCTATCTAGTGCTCAGTACGCACTGGTCAAGGAAACTTCTGGCAGGACCAGGTCATGAGATCGGAAGAGCACACGTCTGAACTCCAGTCA
DNA 2: TGACTGGAGTTCAGACGTGTGCTCTTCCGATCTCATGACCTGGTCCTGCCAGAAGTTTCCTTGACCAGTGCGTACTGAGCACTAGATAGC
RNA: AAUUUCUACUCUUGUAGAUAGGAAACUUCUGGCAGGACC
B10: AAAG (dsDNA)
DNA 1: GCTATCTAGTGCTCAGTACGCACTGAAAGAGGAAACTTCTGGCAGGACCAGGTCATGAGATCGGAAGAGCACACGTCTGAACTCCAGTCA
DNA 2: TGACTGGAGTTCAGACGTGTGCTCTTCCGATCTCATGACCTGGTCCTGCCAGAAGTTTCCTCTTTCAGTGCGTACTGAGCACTAGATAGC
RNA: AAUUUCUACUCUUGUAGAUAGGAAACUUCUGGCAGGACC
B11: GGGG (dsDNA)
DNA 1: GCTATCTAGTGCTCAGTACGCACTGGGGGAGGAAACTTCTGGCAGGACCAGGTCATGAGATCGGAAGAGCACACGTCTGAACTCCAGTCA
DNA 2: TGACTGGAGTTCAGACGTGTGCTCTTCCGATCTCATGACCTGGTCCTGCCAGAAGTTTCCTCCCCCAGTGCGTACTGAGCACTAGATAGC
RNA: AAUUUCUACUCUUGUAGAUAGGAAACUUCUGGCAGGACC
B12: TCGG (dsDNA)
DNA 1: GCTATCTAGTGCTCAGTACGCACTGTCGGAGGAAACTTCTGGCAGGACCAGGTCATGAGATCGGAAGAGCACACGTCTGAACTCCAGTCA
DNA 2: TGACTGGAGTTCAGACGTGTGCTCTTCCGATCTCATGACCTGGTCCTGCCAGAAGTTTCCTCCGACAGTGCGTACTGAGCACTAGATAGC
RNA: AAUUUCUACUCUUGUAGAUAGGAAACUUCUGGCAGGACC
B13: TGCA (dsDNA)
DNA 1: GCTATCTAGTGCTCAGTACGCACTGTGCAAGGAAACTTCTGGCAGGACCAGGTCATGAGATCGGAAGAGCACACGTCTGAACTCCAGTCA
DNA 2: TGACTGGAGTTCAGACGTGTGCTCTTCCGATCTCATGACCTGGTCCTGCCAGAAGTTTCCTTGCACAGTGCGTACTGAGCACTAGATAGC
RNA: AAUUUCUACUCUUGUAGAUAGGAAACUUCUGGCAGGACC
B14: GGCG (dsDNA)
DNA 1: GCTATCTAGTGCTCAGTACGCACTGGGCGAGGAAACTTCTGGCAGGACCAGGTCATGAGATCGGAAGAGCACACGTCTGAACTCCAGTCA
DNA 2: TGACTGGAGTTCAGACGTGTGCTCTTCCGATCTCATGACCTGGTCCTGCCAGAAGTTTCCTCGCCCAGTGCGTACTGAGCACTAGATAGC
RNA: AAUUUCUACUCUUGUAGAUAGGAAACUUCUGGCAGGACC
B15: AAAC (dsDNA)
DNA 1: GCTATCTAGTGCTCAGTACGCACTGAAACAGGAAACTTCTGGCAGGACCAGGTCATGAGATCGGAAGAGCACACGTCTGAACTCCAGTCA
DNA 2: TGACTGGAGTTCAGACGTGTGCTCTTCCGATCTCATGACCTGGTCCTGCCAGAAGTTTCCTGTTTCAGTGCGTACTGAGCACTAGATAGC
RNA: AAUUUCUACUCUUGUAGAUAGGAAACUUCUGGCAGGACC
B16: TACT (dsDNA)
DNA 1: GCTATCTAGTGCTCAGTACGCACTGTACTAGGAAACTTCTGGCAGGACCAGGTCATGAGATCGGAAGAGCACACGTCTGAACTCCAGTCA
DNA 2: TGACTGGAGTTCAGACGTGTGCTCTTCCGATCTCATGACCTGGTCCTGCCAGAAGTTTCCTAGTACAGTGCGTACTGAGCACTAGATAGC
RNA: AAUUUCUACUCUUGUAGAUAGGAAACUUCUGGCAGGACC

Target: dAsCas12a E174R (Acidaminococcus sp., UniProt U2UMQ6 1-1307, E174R;D908A;E993A;D1235A)
Experiment: Spec-seq (native PAGE EMSA with sequencing of bound and unbound); 25 mM Tris-HCl pH 7.4, 150 mM KCl, 5 mM MgCl2, 10% glycerol, 1 mM DTT, 40 ng/uL salmon sperm DNA; 400 nM Cas12a, 480 nM crRNA, 50 nM library, 37 C 1 h; native PAGE at room temperature; high values mean tight binding
Conditions: protein: recombinant
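Further: relative affinity from the bound to unbound sequence frequency ratio in Spec-seq.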

Binder | binding signal
B1 | -8.88 lnKA
B4 | -9 lnKA
B5 | -8.98 lnKA
B6 | -8.73 lnKA
B8 | -8.95 lnKA
B9 | -8.52 lnKA
B11 | -8.85 lnKA
B12 | -8.87 lnKA
B13 | -8.93 lnKA
B14 | -8.97 lnKA
B16 | -8.98 lnKA

Target: dAsCas12a S542R (Acidaminococcus sp., UniProt U2UMQ6 1-1307, S542R;D908A;E993A;D1235A)
Experiment: as above
Conditions: protein: recombinant

Binder | binding signal
B1 | -8.38 lnKA
B2 | -8.12 lnKA
B3 | -7.9 lnKA
B4 | -8.01 lnKA
B5 | -8.4 lnKA
B6 | -7.76 lnKA
B7 | -8.41 lnKA
B8 | -8.41 lnKA
B9 | -6.38 lnKA
B10 | -8.45 lnKA
B12 | -8.02 lnKA
B13 | -8.02 lnKA
B14 | -8.43 lnKA
B15 | -8.48 lnKA
B16 | -7.99 lnKA

Target: d-enCas12a (Acidaminococcus sp., UniProt U2UMQ6 1-1307, E174R;S542R;K548R;D908A;E993A;D1235A)
Experiment: as above
Conditions: protein: recombinant

Binder | binding signal
B1 | -5.81 lnKA
B2 | -2.72 lnKA
B3 | -2.33 lnKA
B4 | -5.51 lnKA
B5 | -5.24 lnKA
B6 | -1.44 lnKA
B7 | -5.66 lnKA
B8 | -5.69 lnKA
B9 | -2.71 lnKA
B10 | -5.7 lnKA
B11 | -5.75 lnKA
B12 | -5.8 lnKA
B13 | -2 lnKA
B14 | -5.65 lnKA
B15 | -5.25 lnKA
B16 | -2.8 lnKA

Target: d-enCas12a-Ultra (Acidaminococcus sp., UniProt U2UMQ6 1-1307, E174R;S542R;K548R;M537R;F870L;D908A;E993A;D1235A)
Experiment: as above
Conditions: protein: recombinant

Binder | binding signal
B1 | -3.32 lnKA
B2 | -0.706 lnKA
B3 | -0.621 lnKA
B4 | -3.27 lnKA
B5 | -2.1 lnKA
B6 | -0.407 lnKA
B7 | -3.17 lnKA
B8 | -3.33 lnKA
B9 | -0.526 lnKA
B10 | -3.44 lnKA
B11 | -3.49 lnKA
B12 | -3.45 lnKA
B13 | -0.483 lnKA
B14 | -2.64 lnKA
B15 | -2.57 lnKA
B16 | -0.733 lnKA
